According to PMC9911399, “Two distinct binding modes provide the RNA-binding protein RbFox with extraordinary sequence specificity”:
Where a chain is given by its changes, count along the chain named. Whole data set: some 16,000 sequences, median “ka relative to ugcaugu” near 0.096, cut for the highest 2% near 0.35. Many of the other results were omitted from the sample, so the highest values are more common in it than they were.

T1: RBFOX1 RRM RbFoxmut (Fox-RRM*) (Homo sapiens, UniProt Q9NWB1 109-208, R118D;E147R;N151S;E152T)
T1 sequence: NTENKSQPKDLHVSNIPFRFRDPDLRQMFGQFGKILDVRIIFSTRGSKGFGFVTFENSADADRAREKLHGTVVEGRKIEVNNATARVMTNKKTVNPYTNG

B1: UCCCUCG (DNA:RNA)
RNA: GGGAGACCGGAAUUCAGAUUGUCCUCCCUCGUUAAAUCCCGUCGUAGCCACCA
DNA 1: CAATCTGAATTCCGGTCTCCC
DNA 2: TGGTGGCTACGACGGGATT
B2: CAACAUU (DNA:RNA)
RNA: B1 RNA with U25C, C26A, C27A, U29A, C30U, G31U
DNA 1: CAATCTGAATTCCGGTCTCCC
DNA 2: TGGTGGCTACGACGGGATT
B3: UUGUUCU (DNA:RNA)
RNA: B1 RNA with C26U, C27G, C28U, G31U
DNA 1: CAATCTGAATTCCGGTCTCCC
DNA 2: TGGTGGCTACGACGGGATT
B4: AGUGUUG (DNA:RNA)
RNA: B1 RNA with U25A, C26G, C27U, C28G, C30U
DNA 1: CAATCTGAATTCCGGTCTCCC
DNA 2: TGGTGGCTACGACGGGATT
B5: AGUCACC (DNA:RNA)
RNA: B1 RNA with U25A, C26G, C27U, U29A, G31C
DNA 1: CAATCTGAATTCCGGTCTCCC
DNA 2: TGGTGGCTACGACGGGATT
B6: UGUACCC (DNA:RNA)
RNA: B1 RNA with C26G, C27U, C28A, U29C, G31C
DNA 1: CAATCTGAATTCCGGTCTCCC
DNA 2: TGGTGGCTACGACGGGATT
B7: GCAGACU (DNA:RNA)
RNA: B1 RNA with U25G, C27A, C28G, U29A, G31U
DNA 1: CAATCTGAATTCCGGTCTCCC
DNA 2: TGGTGGCTACGACGGGATT
B8: ACGUAGC (DNA:RNA)
RNA: B1 RNA with U25A, C27G, C28U, U29A, C30G, G31C
DNA 1: CAATCTGAATTCCGGTCTCCC
DNA 2: TGGTGGCTACGACGGGATT
B9: GGUAUUG (DNA:RNA)
RNA: B1 RNA with U25G, C26G, C27U, C28A, C30U
DNA 1: CAATCTGAATTCCGGTCTCCC
DNA 2: TGGTGGCTACGACGGGATT
B10: GGUCCGU (DNA:RNA)
RNA: B1 RNA with U25G, C26G, C27U, U29C, C30G, G31U
DNA 1: CAATCTGAATTCCGGTCTCCC
DNA 2: TGGTGGCTACGACGGGATT
B11: ACGUCCC (DNA:RNA)
RNA: B1 RNA with U25A, C27G, C28U, U29C, G31C
DNA 1: CAATCTGAATTCCGGTCTCCC
DNA 2: TGGTGGCTACGACGGGATT
B12: GGUAUUA (DNA:RNA)
RNA: B1 RNA with U25G, C26G, C27U, C28A, C30U, G31A
DNA 1: CAATCTGAATTCCGGTCTCCC
DNA 2: TGGTGGCTACGACGGGATT
B13: GGUAUGU (DNA:RNA)
RNA: B1 RNA with U25G, C26G, C27U, C28A, C30G, G31U
DNA 1: CAATCTGAATTCCGGTCTCCC
DNA 2: TGGTGGCTACGACGGGATT
B14: ACGUAUG (DNA:RNA)
RNA: B1 RNA with U25A, C27G, C28U, U29A, C30U
DNA 1: CAATCTGAATTCCGGTCTCCC
DNA 2: TGGTGGCTACGACGGGATT
B15: CAGUAUG (DNA:RNA)
RNA: B1 RNA with U25C, C26A, C27G, C28U, U29A, C30U
DNA 1: CAATCTGAATTCCGGTCTCCC
DNA 2: TGGTGGCTACGACGGGATT
B16: CGGUCGU (DNA:RNA)
RNA: GGGAGACCGGAAUUCAGAUUGUCCCGGUCGUUUAAAUCCCGUCGUAGCCACCA
DNA 1: CAATCTGAATTCCGGTCTCCC
DNA 2: TGGTGGCTACGACGGGATT
B17: CCCAGUA (DNA:RNA)
RNA: B1 RNA with U25C, C28A, U29G, C30U, G31A
DNA 1: CAATCTGAATTCCGGTCTCCC
DNA 2: TGGTGGCTACGACGGGATT
B18: GUCGGUA (DNA:RNA)
RNA: B1 RNA with U25G, C26U, C28G, U29G, C30U, G31A
DNA 1: CAATCTGAATTCCGGTCTCCC
DNA 2: TGGTGGCTACGACGGGATT
B19: AGUAUGU (DNA:RNA)
RNA: B16 RNA with C25A, G27U, U28A, C29U
DNA 1: CAATCTGAATTCCGGTCTCCC
DNA 2: TGGTGGCTACGACGGGATT
B20: CUUACUC (DNA:RNA)
RNA: B16 RNA with G26U, G27U, U28A, G30U, U31C
DNA 1: CAATCTGAATTCCGGTCTCCC
DNA 2: TGGTGGCTACGACGGGATT

These binders were tested against T1, RBFOX1 RRM RbFoxmut (Fox-RRM*) (assay: EMSA; HiTS-Eq, 1 nM pool, 10 min; buffer printed only for the single-RNA assays: 10 mM Tris pH 7.5, 150 mM NaCl, 3.4 mM EDTA, 0.001% NP-40, 30 C). Conditions: tags: His6 N-terminal (pET28a); label: 5' 32P.
Summary of the method: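 A pool of RNA with 7 randomized nucleotides, 5′-radiolabelled and with DNA-annealed flanks, was equilibrated at 1 nM for 10 min in 50 µL with purified RbFox RRM, wild type or mutant, across increasing protein concentrations. Free RNA was separated by 8% native PAGE, excised, reverse-transcribed, barcoded by PCR and sequenced. Relative association constants were obtained from read-count changes of each RNA species versus the control reaction and normalised to the cognate motif.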
In the case of B1, the binding signal is reported as 0.133 KA relative to UGCAUGU. B2 was tested, and the binding signal was 0.0738 KA relative to UGCAUGU. For B3, the binding signal was 0.113 KA relative to UGCAUGU. For B4, the binding signal was 0.186 KA relative to UGCAUGU. With B5 the binding signal was 0.0525 KA relative to UGCAUGU. With B6 the binding signal was 0.0834 KA relative to UGCAUGU. In the case of B7, the binding signal is reported as 0.0704 KA relative to UGCAUGU. B8 was tested, and the binding signal was 0.122 KA relative to UGCAUGU. With B9 the binding signal was 0.466 KA relative to UGCAUGU. With B10 the binding signal was 0.136 KA relative to UGCAUGU. With B11 the binding signal was 0.056 KA relative to UGCAUGU. With B12 the binding signal was 0.107 KA relative to UGCAUGU. In the case of B13, the binding signal is reported as 0.662 KA relative to UGCAUGU. In the case of B14, the binding signal is reported as 0.385 KA relative to UGCAUGU. With B15 the binding signal was 0.566 KA relative to UGCAUGU. In the case of B16, the binding signal is reported as 0.104 KA relative to UGCAUGU. In the case of B17, the binding signal is reported as 0.116 KA relative to UGCAUGU. With B18 the binding signal was 0.2 KA relative to UGCAUGU. B19 was tested, and the binding signal was 0.351 KA relative to UGCAUGU. With B20 the binding signal was 0.0513 KA relative to UGCAUGU.
